# In the supplement of paper PMC9023506:
# Counter-ions that a name gives are not always drawn.
# System: Danio rerio larvae (5 dpf)
# Assay: optomotor response to green moving lines, difference vs DMSO (percentage points (treated minus DMSO)); higher = more of the behaviour than the DMSO vehicle control
# Conditions: 10 µM; exposure time: 3 h pre-incubation + 3 h imaging
# Experimental: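 5-dpf wild-type zebrafish larvae were imaged in 96-well plates. They were treated with 190 Tocris FDA-approved drugs at 10 µM (1 µl/ml DMSO) for 3 h before and 3 h during imaging at 28.5 °C, 48 larvae per drug. Automated image analysis gave % time moving and optomotor responses. Values are drug group mean minus DMSO vehicle mean (n=844), in percentage points, for 10 behaviours.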
row,Structure (SMILES),optomotor response to green moving lines
1,CC(C)C(=O)OCC(=O)[C@@]12O[C@H](C3CCCCC3)O[C@@H]1C[C@H]1[C@@H]3CCC4=CC(=O)C=C[C@]4(C)[C@H]3[C@@H](O)C[C@@]12C [Ciclesonide],-7.98
2,N#C[C@@H]1C[C@@H]2C[C@@H]2N1C(=O)[C@@H](N)C12CC3CC(CC(O)(C3)C1)C2 [Saxagliptin hydrochloride],-3.2
3,OC(c1cc(C(F)(F)F)nc2c(C(F)(F)F)cccc12)C1CCCCN1 (stereo not given) [Mefloquine hydrochloride],-0.307
4,CC(=O)O[C@H]1C(=O)[C@@]2(C)[C@H]([C@H](OC(=O)c3ccccc3)[C@]3(O)C[C@H](OC(=O)[C@H](O)[C@@H](NC(=O)c4ccccc4)c4ccccc4)C(C)=C1C3(C)C)[C@]1(OC(C)=O)CO[C@@H]1C[C@@H]2O [Taxol],-4.62
5,Clc1ccc(COC(Cn2ccnc2)c2ccc(Cl)cc2Cl)c(Cl)c1 (stereo not given) [Miconazole nitrate],-5.21
6,CC(C)N(CCCCOCC(=O)NS(C)(=O)=O)c1cnc(-c2ccccc2)c(-c2ccccc2)n1 [Selexipag],-4.69
7,CCCCNc1cc(C(=O)O)cc(S(N)(=O)=O)c1Oc1ccccc1 [Bumetanide],5.17
8,NC(=O)N1c2ccccc2C=Cc2ccccc21 [Carbamazepine],-0.434
9,CCCCc1nc(Cl)c(CO)n1Cc1ccc(-c2ccccc2-c2nnn[nH]2)cc1 [Losartan potassium],-0.568
10,CN(C)C(=N)NC(=N)N [Metformin hydrochloride],7.37
11,COc1c(C)c2c(c(O)c1C/C=C(\C)CCC(=O)OCCN1CCOCC1)C(=O)OC2 [Mycophenolate mofetil],4.99
12,Cc1cc2c(s1)Nc1ccccc1N=C2N1CCN(C)CC1 [Olanzapine],8.6
13,COc1ccc(C[C@@H](C)NC[C@H](O)c2ccc(O)c(NC=O)c2)cc1 [Arformoterol tartrate],0.317
14,COc1ccc([C@@H]2Sc3ccccc3N(CCN(C)C)C(=O)[C@@H]2OC(C)=O)cc1 [Diltiazem hydrochloride],-3.02
15,COc1cc2ncnc(Nc3ccc(F)c(Cl)c3)c2cc1OCCCN1CCOCC1 [Iressa],-10.8
16,CCN(Cc1ccncc1)C(=O)C(CO)c1ccccc1 (stereo not given) [Tropicamide],-4.16
17,CO[C@H]1/C=C/O[C@@]2(C)Oc3c(C)c(O)c4c(O)c(c5c(nc6cc(C)ccn65)c4c3C2=O)NC(=O)/C(C)=C\C=C\[C@H](C)[C@H](O)[C@@H](C)[C@@H](O)[C@@H](C)[C@H](OC(C)=O)[C@@H]1C [Rifaximin],0.563
18,CCOc1ccccc1OCCN[C@H](C)Cc1ccc(OC)c(S(N)(=O)=O)c1 [Tamsulosin hydrochloride],-11.6
19,CCC(=O)O[C@]1(C(=O)SCF)[C@H](C)C[C@H]2[C@@H]3C[C@H](F)C4=CC(=O)C=C[C@]4(C)[C@@]3(F)[C@@H](O)C[C@@]21C [Fluticasone propionate],2.35
20,NS(=O)(=O)c1cc2c(cc1Cl)NC(C1CC3C=CC1C3)NS2(=O)=O (stereo not given) [Cyclothiazide],0.907

row,Structure (SMILES),optomotor response to green moving lines
1,CC(C)Nc1cccnc1N1CCN(C(=O)c2cc3cc(NS(C)(=O)=O)ccc3[nH]2)CC1 [Delavirdine mesylate],-4.7
2,CC(=O)Nc1ccc(O)cc1 [Acetaminophen],8.32
3,CCCN(CCC)S(=O)(=O)c1ccc(C(=O)O)cc1 [Probenecid],10.3
4,CCN(CC)CCNC(=O)c1c(C)[nH]c(/C=C2\C(=O)Nc3ccc(F)cc32)c1C [Sunitinib malate],-7.59
5,CN(C)CCC[C@@]1(c2ccc(F)cc2)OCc2cc(C#N)ccc21 [Escitalopram oxalate],1.9
6,COc1ccccc1Oc1c(NS(=O)(=O)c2ccc(C(C)(C)C)cc2)nc(-c2ncccn2)nc1OCCO [Bosentan],-5.7
7,C[C@]12CC[C@@H]3c4ccc(O)cc4C[C@@H](CCCCCCCCC[S+]([O-])CCCC(F)(F)C(F)(F)F)[C@H]3[C@@H]1CC[C@@H]2O (stereo not given in full),-7.68
8,Cc1nc(Nc2ncc(C(=O)Nc3c(C)cccc3Cl)s2)cc(N2CCN(CCO)CC2)n1 [Dasatinib],-4.87
9,Nc1nc2[nH]cc(CCc3ccc(C(=O)N[C@@H](CCC(=O)O)C(=O)O)cc3)c2c(=O)[nH]1 [Pemetrexed],8.22
10,CC(C)c1ccc2oc3nc(N)c(C(=O)O)cc3c(=O)c2c1 [Amlexanox],-0.74
11,CC#C[C@]1(O)CC[C@H]2[C@@H]3CCC4=CC(=O)CCC4=C3[C@@H](c3ccc(N(C)C)cc3)C[C@@]21C [Mifepristone],11
12,CN(C)CCc1c[nH]c2ccc(C[C@H]3COC(=O)N3)cc12 [Zolmitriptan],6.88
13,COc1cc([C@@H]2c3cc4c(cc3[C@@H](O[C@@H]3O[C@@H]5CO[C@@H](C)O[C@H]5[C@H](O)[C@H]3O)[C@H]3COC(=O)[C@H]23)OCO4)cc(OC)c1O [Etoposide],-0.812
14,Nc1ncn([C@H]2C[C@H](O)[C@@H](CO)O2)c(=O)n1 [Decitabine],0.0025
15,CC(C)C(=O)Nc1ccc([N+](=O)[O-])c(C(F)(F)F)c1 [Flutamide],-1.99
16,C[C@]12CCC(=O)C=C1CC[C@@H]1[C@@H]2[C@@H](O)C[C@@]2(C)[C@H]1CC[C@]2(O)C(=O)CO [Hydrocortisone],10.5
17,O=C1CCc2ccc(OCCCCN3CCN(c4cccc(Cl)c4Cl)CC3)cc2N1 [Aripiprazole],-2.87
18,Cc1nc(-c2ccc(OCC(C)C)c(C#N)c2)sc1C(=O)O [Febuxostat],-4.77
19,CC[C@H]1OC(=O)[C@H](C)[C@@H](O[C@H]2C[C@@](C)(OC)[C@@H](O)[C@H](C)O2)[C@H](C)[C@@H](O[C@@H]2O[C@H](C)C[C@H](N(C)C)[C@H]2O)[C@](C)(O)C[C@@H](C)CN(C)[C@H](C)[C@@H](O)[C@]1(C)O [Azithromycin],-4.27
20,Cc1cc(C2CCCCC2)n(O)c(=O)c1 [Ciclopirox],-5.97
